This excerpt belongs to a sample that is enriched for the strongest signals.

Common to all, as to assay: glycan array binding signal (z-score within array); higher = stronger binding
Holding throughout (settings): glycan notation: IUPAC condensed, linker removed; mutation: D325A

The target of experiment [1] is Fuc(a1-2)Gal(b1-3)GalNAc(b1-4)[Neu5Ac(a2-3)]Gal(b1-4)Glc. The essentials:
(§1)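 The binding signal is a Z-score computed within each array. Data were drawn from 3228 arrays in the Consortium for Functional Glycomics database, restricted to those with a known protein sequence. Scores were averaged over arrays of the same protein sequence at different concentrations or buffers, and over linkers, and negative values can be taken as non-binding.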

The target of a further experiment is Fuc(a1-2)Gal(b1-3)GlcNAc. Put shortly: as §1
Experiment [2] has as its target Fuc(a1-2)Gal(b1-4)GlcNAc(b1-3)Gal(b1-4)GlcNAc. Put shortly:
as §1

Experiment [3] has as its target Fuc(a1-2)[Gal(a1-3)]Gal(b1-4)Glc. The essentials:
as §1

The target of experiment [4] is Fuc(a1-2)[GalNAc(b1-3)]Gal. Put shortly: as §1
Experiment [5] concerns the target Fuc(a1-3)[Gal3S(b1-4)]Glc6S. Put shortly:
as §1

Experiment [6] concerns the target Fuc(a1-3)[Gal3S(b1-4)]GlcNAc. Put shortly: as §1
A further experiment deals with Gal(a1-3)GalNAc. Put shortly: as §1
The target in experiment [7] is Gal(b1-3)GlcNAc(b1-3)Gal(b1-4)GlcNAc. Put shortly:
as §1

Experiment [8] concerns the target Gal(b1-4)GlcNAc(b1-2)Man(a1-3)[Gal(b1-4)GlcNAc(b1-2)Man(a1-6)]Man(b1-4)GlcNAc(b1-4)GlcNAc. Put shortly:
as §1

In experiment [9] the target is Gal(b1-4)GlcNAc(b1-3)Gal(b1-3)GlcNAc. The essentials:
as §1

The target in a further experiment is Gal3S(b1-3)GalNAc. Put shortly:
as §1

In another experiment the target is Gal4S6S(b1-4)GlcNAc. Put shortly:
as §1

The next experiment concerns the target GlcA(b1-6)Gal. The essentials:
as §1

Experiment [10] deals with GlcNAc(b1-4)Gal(b1-4)GlcNAc. Put shortly:
as §1

Experiment [11] addresses Man(a1-2)Man(a1-2)Man(a1-3)Man. Put shortly:
as §1

Experiment [12] has as its target Man(a1-2)Man(a1-3)[Man(a1-2)Man(a1-6)]Man(a1-6)[Man(a1-2)Man(a1-2)Man(a1-3)]Man. The essentials:
as §1

Experiment [13] concerns the target Man(a1-2)Man(a1-6)[Man(a1-3)]Man(a1-6)[Man(a1-2)Man(a1-2)Man(a1-3)]Man. The essentials:
as §1

In experiment [14] the target is Man(a1-3)[Man(a1-6)]Man(a1-6)[Man(a1-2)Man(a1-3)]Man(b1-4)GlcNAc(b1-4)GlcNAc. The essentials: as §1
For experiment [15], the target named is Man(a1-3)[Man(a1-6)]Man(a1-6)[Man(a1-3)]Man. Put shortly: as §1
The target of experiment [16] is Neu5Gc(a2-3)Gal(b1-4)[Fuc(a1-3)]GlcNAc. The essentials:
as §1

B1: Surfactant Protein D (Human); Neck + Carbohydrate Recognition Domain (NCRD) (Homo sapiens) (protein)
chain: MLLFLLSALVLLTQPLGYLEAEMKTYSHRTMPSACTLVMCSSVESGLPGRDRDGREGPRGEKGDPGLPGAAGQAGMPGQAGPVGPKGDNGSVGEPGPKGDTGPSGPPGPPGVPGPAGREGALGKQGNIGPQGKPGPKGEAGPKGEVGAPGMQGSAGARGLAGPKGERGVPGERGVPGNTGAAGSAGAMGPQGSPGARGPPGLKGDKGIPGDKGAKGESGLPDVASLRQQVEALQGQVQHLQAAFSQYKKVELFPNGQSVGEKIFKTAQFVKPFTEAQLLCTQAGGQLASPRSAAENAALQQLVVAKNEAAFLSMTDSKTEGKFTYPTGESLVYSNWAPGEPNDAGGSEDCVEIFTNGKWNDRACGEKRLVVCEF
On to B1, for which the “glycan array binding signal (z-score)” value in experiment [1] is -0.163; with Fuc(a1-2)Gal(b1-3)GlcNAc, -0.276; in [2] it was -0.226; in experiment [3], -0.272; in experiment [4] it was -0.268; in [5], -0.246. The “glycan array binding signal (z-score)” value in [6] is -0.269; in the experiment with Gal(a1-3)GalNAc, -0.164; in experiment [7], -0.267; in experiment [8], -0.273; in [9], -0.269; in the experiment with Gal3S(b1-3)GalNAc, -0.274. Besides, the “glycan array binding signal (z-score)” value with Gal4S6S(b1-4)GlcNAc was -0.275; in the experiment with GlcA(b1-6)Gal, -0.26; in experiment [10], -0.128; in [11], 5.67; in experiment [12] it was 5.16; in [13], 4.8. In addition, the “glycan array binding signal (z-score)” value in experiment [14] was 4.71; in experiment [15], 4.73; in [16] it was -0.27.

The record behind these values is the supplement of paper PMC8728848.
